In PubChem BioAssay (NCATS):
Results filed as inconclusive are left out. Where a call stands in place of a potency, no number is given. Activity calls are given as the source filed them. Calls follow the shape of the dose curve; as a rule, active = well fitted curve in the direction sought with a large enough effect; inconclusive = small, poorly fitted or top-dose-only effect, or another doubt; inactive = no such curve, though single readings can be large; an effect the other way counts as inactive or inconclusive.

Tests used:
[1] = qHTS of pediatric cancer cell lines to identify multiple opportunities for drug repurposing: Primary screen for BT-37 cells (AID 1347094); also: potency is read from the fitted curve at half-maximal effect
Outline: (§1)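 Viability was measured as metabolically active cells after 48 hours of treatment, read by CellTiter-Glo luminescence. Compounds were tested at multiple final concentrations, giving concentration-response curves.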

[2] = qHTS of pediatric cancer cell lines to identify multiple opportunities for drug repurposing: Primary screen for U-2 OS cells (AID 1347096); also: nearly all actives have a fitted effect of over 50% in size; also: potency is read from the fitted curve at half-maximal effect
Outline: (§2)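 Cells (500-1,000/well) rested 5 h, then received compounds for 48 h; metabolically active cells were measured by CellTiter-Glo luminescence. Final concentrations spanned up to 46 µM (MIPE, 11-point) or 0.59 nM-46 µM (NPC, 8-point) in primary screens, 11-point in follow-ups.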

[3] = qHTS of pediatric cancer cell lines to identify multiple opportunities for drug repurposing: Primary screen for Saos-2 cells (AID 1347097); also: nearly all actives have a fitted effect of over 40% in size; also: potency is read from the fitted curve at half-maximal effect
Outline: as §1

[4] = qHTS of pediatric cancer cell lines to identify multiple opportunities for drug repurposing: Primary screen for SK-N-SH cells (AID 1347098); also: nearly all actives have a fitted effect of over 65% in size; also: potency is read from the fitted curve at half-maximal effect
Outline: as §2

[5] = qHTS of pediatric cancer cell lines to identify multiple opportunities for drug repurposing: Primary screen for NB1643 cells (AID 1347099); also: nearly all actives have a fitted effect of over 50% in size; also: potency is read from the fitted curve at half-maximal effect
Outline: as §1

[6] = qHTS of pediatric cancer cell lines to identify multiple opportunities for drug repurposing: Primary screen for LAN-5 cells (AID 1347100)
Outline: as §2

[7] = qHTS of pediatric cancer cell lines to identify multiple opportunities for drug repurposing: Primary screen for BT-12 cells (AID 1347101); also: nearly all actives have a fitted effect of over 25% in size; also: potency is read from the fitted curve at half-maximal effect
Outline: as §2

[8] = qHTS of pediatric cancer cell lines to identify multiple opportunities for drug repurposing: Primary screen for Rh18 cells (AID 1347102); also: nearly all actives have a fitted effect of over 65% in size; also: potency is read from the fitted curve at half-maximal effect
Outline: as §2

[9] = qHTS of pediatric cancer cell lines to identify multiple opportunities for drug repurposing: Primary screen for OHS-50 cells (AID 1347103); also: nearly all actives have a fitted effect of over 40% in size; also: potency is read from the fitted curve at half-maximal effect
Outline: as §2

[10] = qHTS of pediatric cancer cell lines to identify multiple opportunities for drug repurposing: Primary screen for NB-EBc1 cells (AID 1347095)
Outline: as §1

| Structure (SMILES) | Potency [1] | Potency [2] | Potency [3] | Potency [4] | Potency [5] | Potency [6] | Potency [7] | Potency [8] | Potency [9] | Potency [10] |
| --- | --- | --- | --- | --- | --- | --- | --- | --- | --- | --- |
| CN1C(=O)NC(=O)C(C)(C2=CCCCC2)C1=O (stereo not given) | inactive | inactive | inactive | inactive | inactive | inactive | inactive | inactive | inactive |  |
| COP(=S)(OC)Oc1cc(Cl)c(Cl)cc1Cl | inactive | inactive | inactive | inactive | inactive |  | inactive | inactive | inactive | inactive |
| COc1c2c(cc3c1OCO3)CCN(C)C2 | inactive | inactive |  | inactive | inactive | inactive | inactive | inactive |  | inactive |
| NCCc1ccc(O)cc1 | inactive | inactive | inactive | inactive | inactive | inactive | inactive | inactive | inactive |  |
| CCC(C)C(C)(COC(N)=O)COC(N)=O (stereo not given) | inactive | inactive | inactive | inactive | inactive | inactive | inactive | inactive | inactive |  |
| Oc1ccc(Cl)cc1 | inactive | inactive | inactive | inactive | inactive | inactive | inactive | inactive | inactive |  |
| COC(=O)C(Cl)C(=O)OC | inactive | inactive | inactive | inactive | inactive | inactive | inactive | inactive | inactive |  |
| Nc1nc(N)nc(NC2CC2)n1 | inactive | inactive | inactive | inactive | inactive | inactive | inactive | inactive | inactive |  |
| CCC(CC)(CNC(=O)CCCO)c1cccc(OC)c1 | inactive | inactive | inactive | inactive | inactive | inactive | inactive | inactive | inactive |  |
| CC(C)(C)NCC(O)c1ccccc1Cl (stereo not given) | inactive | inactive | inactive |  | inactive | inactive | inactive | inactive | inactive | inactive |
| CN1C(=O)COc2c(C(=O)NC3CN4CCC3CC4)cc(Cl)cc21 (stereo not given) | inactive | inactive | inactive | inactive | inactive | inactive | inactive | inactive | inactive |  |
| C[N+]1(CCF)[C@@H]2CC[C@H]1CC(OC(=O)C(O)(c1ccccc1)c1ccccc1)C2 (stereo not given in full) | inactive | inactive | inactive | inactive | inactive | inactive | inactive | inactive | inactive |  |
| CC(C)C[C@H](CN)CC(=O)O | inactive | inactive | inactive |  |  |  | inactive | inactive | inactive | inactive |
| CC(Cc1ccccc1)N(C)Cc1ccco1 (stereo not given) | inactive | inactive | inactive | inactive | inactive | inactive | inactive | inactive | inactive |  |
| CCN[C@H](C)Cc1cccc(C(F)(F)F)c1 | inactive | inactive | inactive |  | inactive | inactive | inactive | inactive | inactive | inactive |
| CC(=O)NC1CCSC1=O (stereo not given) | inactive | inactive |  | inactive | inactive | inactive | inactive | inactive | inactive | inactive |
| CCN(CC)CCc1c[nH]c2ccccc12 | inactive | inactive | inactive | 37 µM (active) | inactive | inactive | inactive | inactive |  |  |
| CC(C(=O)c1ccccc1)N(C)C (stereo not given) | inactive | inactive | inactive | inactive | inactive | inactive | inactive | inactive | inactive |  |
| CC(=O)C1CCOC1=O (stereo not given) | inactive | inactive | inactive | inactive | inactive |  | inactive | inactive | inactive | inactive |

| Structure (SMILES) | Potency [1] | Potency [2] | Potency [3] | Potency [4] | Potency [5] | Potency [6] | Potency [7] | Potency [8] | Potency [9] | Potency [10] |
| --- | --- | --- | --- | --- | --- | --- | --- | --- | --- | --- |
| CC(C)NC(C)C | inactive | inactive | inactive | inactive | inactive |  | inactive | inactive | inactive | inactive |
| COP(=S)(OC)SCN1C(=O)c2ccccc2C1=O | inactive | inactive |  | inactive |  | inactive | inactive | inactive | inactive | inactive |
| O=[N+]([O-])O[C@H]1CO[C@H]2[C@@H]1OC[C@H]2O[N+](=O)[O-] | inactive | inactive | inactive | inactive | inactive | inactive | inactive | inactive | inactive |  |
| C[C@]12CC[C@H]3[C@@H](CCC4=CC(=O)CC[C@@H]43)[C@@H]1CC[C@@H]2OC(=O)CCc1ccco1 | inactive | inactive |  | inactive | inactive | inactive | inactive | inactive |  | inactive |
| CN(C)CCc1c[nH]c2cccc(OP(=O)(O)O)c12 | inactive | inactive | inactive | inactive | inactive |  | inactive | inactive | inactive | inactive |
| C=CCC1(C(C)CC)C(=O)NC(=O)NC1=O (stereo not given) | inactive | inactive | inactive |  | inactive | inactive | inactive | inactive | inactive | inactive |
| CN1CCC(O)(c2ccc(F)cc2)C(C(=O)c2ccc(F)cc2)C1 (stereo not given) | inactive | inactive | inactive |  | inactive | inactive | inactive | inactive | inactive | inactive |
| CC1(C)C(C=C(Cl)Cl)C1C(=O)OC(C#N)c1cccc(Oc2ccccc2)c1 (stereo not given) | inactive | inactive | inactive |  | inactive | inactive | inactive | inactive | inactive | inactive |
| CN1CC[C@]23c4c5ccc(O)c4O[C@H]2[C@@H](O)C=C[C@H]3[C@H]1C5 | inactive | inactive |  |  |  | inactive |  | inactive | inactive | inactive |
| COP(=S)(OC)Oc1ccc(S(=O)(=O)N(C)C)cc1 | inactive | inactive | inactive | inactive | inactive |  | inactive | inactive | inactive | inactive |
| O=C1CN=C(c2ccccc2)c2cc([N+](=O)[O-])ccc2N1 | inactive | inactive |  | inactive | inactive | inactive | inactive | inactive | inactive | inactive |
| CC(C)c1c(CN(C)C(C)Cc2ccccc2)n(C)n(-c2ccccc2)c1=O (stereo not given) | inactive | inactive | inactive | inactive | inactive |  |  | inactive | inactive | inactive |
| ClCCN1CCCC1 | inactive | inactive | inactive | inactive | inactive | inactive | inactive | inactive | inactive |  |
| C[C@]12CC[C@@H]3c4ccc(OC(=O)N(CCCl)CCCl)cc4CC[C@H]3[C@@H]1CC[C@@H]2O | inactive | inactive |  | inactive | inactive | inactive | inactive | inactive |  |  |
| C[C@]12Cc3cn[nH]c3C[C@@H]1CC[C@@H]1[C@@H]2CC[C@@]2(C)[C@H]1CC[C@]2(C)O | inactive |  | 26.6 µM (active) |  |  |  | inactive | inactive |  |  |
| CN1CC[C@]23c4c5ccc(O)c4O[C@H]2[C@@H](O)CC[C@H]3[C@H]1C5 | inactive | inactive | inactive | inactive | inactive |  | inactive | inactive | inactive |  |
| C[C@](O)(CS(=O)(=O)c1ccc(F)cc1)C(=O)Nc1ccc(C#N)c(C(F)(F)F)c1 | 19.3 µM (active) | 14.8 µM (active) | inactive | 2.41 µM (active) | 2.96 µM (active) |  |  |  | inactive |  |
| c1ccc2c(c1)sc1ccccc12 | inactive | inactive |  | inactive | inactive |  | inactive | inactive | inactive |  |
| C[C@]12CCC(=O)C=C1CC[C@@H]1[C@H]3CC[C@](C)(O)[C@@]3(C)CC[C@@H]12 |  |  | 27.5 µM (active) |  | 34.7 µM (active) |  | 28.6 µM (active) | inactive | 25.5 µM (active) |  |

| Structure (SMILES) | Potency [1] | Potency [2] | Potency [3] | Potency [4] | Potency [5] | Potency [6] | Potency [7] | Potency [8] | Potency [9] | Potency [10] |
| --- | --- | --- | --- | --- | --- | --- | --- | --- | --- | --- |
| NC1=NC(=O)C(c2ccccc2)O1 (stereo not given) | inactive | inactive | inactive | inactive | inactive |  | inactive | inactive | inactive |  |
| CCN[C@@H](C)Cc1cccc(C(F)(F)F)c1 | inactive | inactive | inactive | inactive | inactive |  | inactive | inactive | inactive |  |
| COc1cccc(C(=O)CCN[C@@H](C)[C@H](O)c2ccccc2)c1 | inactive | inactive |  | 30.7 µM (active) |  |  | inactive | inactive |  |  |
| Clc1ccc(C(c2ccc(Cl)cc2)C(Cl)(Cl)Cl)cc1 |  | inactive |  |  |  |  | inactive | inactive |  |  |
| c1ccc(N2CCNCC2)cc1 | inactive | inactive | inactive | inactive | inactive |  | inactive | inactive | inactive |  |
| COc1cccc2c1C(=O)c1c(O)c3c(c(O)c1C2=O)C[C@@](O)(C(=O)CO)CC3OC1CC(N2CCOC(OC)C2)C(O)C(C)O1 (stereo not given in full) | 0.0276 µM (active) | 0.266 µM (active) |  | 0.0217 µM (active) | 0.0266 µM (active) |  | 0.0692 µM (active) | 0.0596 µM (active) | 0.0347 µM (active) |  |
| Clc1cccc(SC2CCNCC2)n1 | inactive | inactive | inactive | inactive | inactive |  | inactive | inactive | inactive |  |
| C[C@]12CC[C@@H]3c4ccc(OC(=O)N(CCCl)CCCl)cc4CC[C@H]3[C@@H]1CC[C@@H]2OP(=O)(O)O | inactive | inactive |  | inactive | inactive |  | inactive | inactive | inactive |  |
| C[C@H]1[C@@H]2Cc3ccc(O)cc3[C@@]1(C)CCN2C | inactive | inactive | inactive | inactive | inactive |  | inactive | inactive |  |  |
| Cc1ncsc1CCCl | inactive | inactive | inactive | inactive | inactive |  | inactive | inactive | inactive |  |
| CCOP(=S)(OCC)Oc1ccc2c(C)c(Cl)c(=O)oc2c1 | inactive | inactive | inactive |  | inactive |  | inactive | inactive | inactive |  |
| O=P1(N(CCCl)CCCl)NCCCO1 (stereo not given) | inactive | inactive | inactive | inactive | inactive |  | inactive | inactive | inactive |  |
| O=c1[nH]c2ccccc2n1C1CCNCC1 | inactive | inactive | inactive | inactive | inactive |  | inactive | inactive | inactive |  |
| CCCCCCCCCC(=O)O[C@H]1CC[C@H]2[C@@H]3CCC4=CC(=O)CC[C@@H]4[C@H]3CC[C@]12C | inactive | inactive | inactive |  | inactive |  | inactive | inactive | inactive |  |
| CCN[C@@H](C)Cc1ccccc1 | inactive | inactive | inactive | inactive | inactive |  | inactive | inactive | inactive |  |
| CCCCCCC(=O)CCCCCC/C=C/C[C@@H](O)[C@H](O)[C@@](N)(CO)C(=O)O | inactive | inactive |  | inactive | inactive | inactive | inactive | inactive |  |  |
| CC(C)c1cccc(C(C)C)c1O | inactive | inactive | inactive |  | inactive | inactive |  | inactive | inactive |  |
| CCN(CC)C(=O)[C@@H]1C=C2c3cccc4[nH]cc(c34)C[C@H]2N(C)C1 |  | inactive |  |  | inactive |  | inactive | inactive | inactive |  |
| CCC1(c2ccc(N)cc2)CCC(=O)NC1=O (stereo not given) | inactive | inactive | inactive | inactive | inactive | inactive | inactive | inactive | inactive |  |
